SARS PLP yeast: qHTS of Yeast-based Assay for SARS-CoV PLP; hit rate 0.19% among 330,000; S. cerevisiae expressing SARS-CoV PLpro, growth rescue; Potency, µM (top dose mostly 32.9 µM), actives largely listed as activators; AID 485353, 2010; calls by dose curve; also: nearly all actives have a fitted effect of over 55% in size
Pf growth 96h: Primary qHTS for delayed death inhibitors of the malarial parasite plastid, 96 hour incubation | hit rate 6.9% among 320,000 | Potency, µM (highest dose often 28.7 µM), actives largely listed as inhibitors | AID 504834, 2011 | P. falciparum luciferase reporter growth, 96 h
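Infected RBCs, 2% Hct / 0.05% parasitemia final; luciferase-reporter P. falciparum; cpd 96 h, 37 C, 5% CO2; luciferase detection reagent; luminescence.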
Pf growth 48h: Primary qHTS for delayed death inhibitors of the malarial parasite plastid, 48 hour incubation. P. falciparum luciferase growth in erythrocytes, 48 h. Potency, µM (top dose mostly 28.7 µM), actives largely listed as inhibitors. hit rate 5.9% among 310,000
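In quantitative HTS format, infected erythrocytes bearing luciferase-reporter parasites were treated for a single generation at 37 C. Luminescence after adding detection reagent served as the growth measure.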
NS1 inh: qHTS Assay for Inhibitors of Influenza NS1 Protein Function. Potency, µM (series often up to 46.1 µM). hit rate 0.4% among 270,000. AID 2326, 2010; calls by dose curve; also: actives are rising curves; nearly all actives have a fitted effect of over 50% in size
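Compounds were scored for reversing the slow growth caused by influenza A NS1 in S. cerevisiae, measured by optical density at 600 nm. Assay medium contained 2% galactose at pH 6.0; NS1-free yeast of the same strain were the positive control.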
Cycloheximide cs: Cycloheximide Counterscreen for Small Molecule Inhibitors of Shiga Toxin. cell reporter, cycloheximide protein synthesis inhibition counterscreen. AID 2314, 2010. hit rate 12% among 300,000. max response, %; in the data active = max response mostly above about 13%, no sharp cut-off; inactive = mostly below about 14%; also: read at 38.3 µM for the half of the compounds with a filed dose
Shiga toxin inh: A qHTS for Small Molecule Inhibitors of Shiga Toxin; Vero cells, Shiga toxin protein synthesis inhibition reporter; inhibition, % at 38.7 µM; hit rate 9.2% among 290,000; in the data active = inhibition mostly above about 28%, no sharp cut-off; inactive = mostly below about 43%
Numbers stand for hits; i = inactive; ? = inconclusive; nt = no result given; + = active, no number; [ ] = another dose, or the depositor's remark. Shown are actives, neighbours in structure and some others; about 21% of the full set was active somewhere. Unless noted, calls follow the shape of the dose curve; as a rule, active = well fitted inhibition curve with a large enough effect; inconclusive = small, poorly fitted or top-dose-only effect, or another doubt; inactive = no such curve, though single readings can be large or run the other way.

SMILES	SARS PLP yeast	Pf growth 96h	Pf growth 48h	NS1 inh	Cycloheximide cs	Shiga toxin inh
O=[N+]([O-])c1cccc(C2N3CCCN23)c1 (stereo not given)	i	i[5.75 µM]	i	i	i	i
O=C(/C=C/c1ccco1)Nc1cccc(NC(=O)/C=C/c2ccco2)n1	i	i	i	i	33.2	102.5
CN(C)CCCN1C(=O)c2oc3ccccc3c(=O)c2C1c1cccs1 (stereo not given)	i	i[5.75 µM]	?	i	22	24
Cn1c(=O)c2c(nc(SCC(=O)Nc3ccccc3)n2C)n(C)c1=O	i	i	i	i	i	i
Cc1nc(S(=O)(=O)Nc2ccccc2C(=O)NCC2CC2)cn1C	i	i	3.3µM	i	i	i
Oc1ccc2ccccc2c1/C=N/Nc1nnc(-c2ncc[nH]2)c2ccccc12	?	nt	2.62µM	i	47.7	i
O=C(NNC(=O)c1cccs1)c1ccc2ccccc2c1	i	1.65µM	i	i	29.4	50.7
CCN1CCCC1CNC(=O)c1cc2c(-c3cccc(OC)c3)nn(C)c2s1 (stereo not given)	i	5.9µM	?	i	i	i
Cc1occc1-c1nnc(SCC(=O)NC2CC2)n1C	i	?	i	i	i	i
CS(=O)(=O)N1CCc2cc(-c3csc(NCC4CCCO4)n3)ccc21 (stereo not given)	i	?	9.3µM	i	i	i
CC(C)C(NC(=O)c1ccc(F)cc1)C(=O)N1CCN(c2ccccn2)CC1 (stereo not given)	i	nt	nt	nt	nt	nt
CCSc1nnc(NC(=O)/C=C/c2ccco2)s1	i	?	i	nt	30.1	116.7
CCCNC(=O)C1CC(c2ccccc2C(F)(F)F)=NO1 (stereo not given)	i	i	?	nt	nt	nt
N/C(=N\OC(=O)c1cc(Cl)ccc1Cl)c1cccnc1	i	?	nt	i	33.9	i
C=CCCC(=O)N1CCCC(Cc2cccc(Cl)c2)(C(=O)OCC)C1 (stereo not given)	i	11.7µM	i	i	i	i
Cc1cc(C)cc(CN2CCC(Oc3ccc(C(=O)N4CCCC4)cc3)CC2)c1	i	i	12µM	i	i	i
Cc1ccccc1NC(=O)Nc1ccc(C(F)(F)F)cc1	i	i	i	i	23	56
COc1ccccc1/C=C/CN1CCC(Oc2cc(C(=O)NC3CC3)ccc2OC)CC1	i	i	9.3µM	i	i	i
Cc1ccc(NC(=S)NNC(=O)CSc2nc3ccccc3c(=O)n2-c2ccc(C)cc2)cc1	i	?	?	?	i	i
COc1ccc(C2=Nn3c(nnc3-c3ccc(OC)cc3)SC2)cc1	i	nt	10µM	i	i	i
O=C(c1cccc(NS(=O)(=O)c2cccc(C(F)(F)F)c2)c1)N1CCOCC1	i	?	i	i	i	i
O=C(c1ccc(CS(=O)c2cccc(Cl)c2)o1)N1CCOCC1 (stereo not given)	?	?	i	i	i	i
CC1C[N+](=C2C=C(N3CCOCC3)CC(C)(C)C2)CC(C)O1 (stereo not given)	i	12µM	?	i	i	i
CCOC(=O)N1CCN(C(=O)C2CCN(S(=O)(=O)c3ccc(NC(C)=O)cc3)CC2)CC1	i	8.3µM	?	i	i	i
Cc1sc2nc3n(c(=O)c2c1C)CCCCC3	i	?	i	i	i	i
SMILES	SARS PLP yeast	Pf growth 96h	Pf growth 48h	NS1 inh	Cycloheximide cs	Shiga toxin inh
Cn1c(CN2CCCC2)nc2cc(NC(=O)c3ccco3)ccc21	i	nt	i	i	33.5	i
COc1ccc(/C=C/C(=O)Nc2cccc(S(=O)(=O)NC3=NCCCCC3)c2)cc1OC	i	?	?	nt	nt	nt
Nc1ccccc1C(=O)NCCN1CCNC1=O	i	i	i	i	i	i
COC(=O)c1ccc(NC(=O)C2CC(=O)N(c3cc(C)ccc3C)C2)cc1 (stereo not given)	i	?	i	i	i	i
COc1ccccc1Nc1n[nH]c(=S)s1	i	i	i	nt	i	i
COc1ccccc1N1CCN(C(=O)c2ccccc2NC(=O)C2CCCCC2C(=O)O)CC1 (stereo not given)	i	7.4µM	i	i	i	i
COc1cccc(CNC(=O)CN2C(=O)COc3ccc(S(=O)(=O)N4CCCC4)cc32)c1	?	i	i	i	i	i
CC(C)Cc1cc(C(=O)Nc2cccnc2)no1	i	i	nt	i	35	111
CC1=C(C(N)=O)S(=O)(=O)c2ccccc21	i	i	i	i	i	i
O=S(=O)(c1c(F)cccc1F)N1CCN(S(=O)(=O)c2c(F)cccc2F)CC1	nt	nt	nt	nt	i	i
COc1cccc(OC)c1C(=O)Nc1ccc(NC(=O)c2ccco2)cc1	i	?	i	i	i	i
CCOC(=O)[C@H]1[C@H]2COc3ccc(Cl)cc3[C@@H]2N2C(=O)CN(CC3CCCO3)C(=O)[C@@]12C (stereo not given in full)	i	?	i	nt	nt	nt
C[N+]1(NCC[N@@+]2(C)CCc3ccccc3C2)CCCCC1	nt	nt	nt	i	nt	nt
CCOC(=O)c1ccc(Nc2nc(-c3cccnc3)nc3ccccc23)cc1	i	i	5.9µM	i	i	i
Cc1cc(C)c(CNC(=O)c2cc(C3CC3)nc3c2cnn3C(C)C)c(=O)[nH]1	i	?	?	nt	nt	nt
COc1ccc(N(CC(=O)NC2CCCCC2)C(=O)c2snc(C(N)=O)c2N)cc1	i	i	i	i	i	i
CC(C(Sc1ccccc1N)c1ccccc1)[N+](=O)[O-] (stereo not given)	i	i	2.62µM	i	32.3	60.6
CCOc1ccccc1NC(=O)c1ccc2c(=O)n3c(nc2c1)CCCCC3	i	i	?	i	i	i
CC(Oc1ccc(Br)cc1)C(=O)NCC1(N2CCCCC2)CCCCC1 (stereo not given)	i	?	?	nt	nt	nt
COc1ccc(CNC(=O)CCSCc2ccccc2C)cc1	i	3.3µM	i	nt	i	i
Cc1ccc2c(CN(C)Cc3ccc(OC(F)F)cc3)cc(=O)oc2c1C	i	?	?	i	i	i
O=C1CCC(=O)N1OCCCCOc1ccccc1	i	i	i	i	12	i
CC1CCN(CC(=O)Nc2ccc3c(c2)OCO3)CC1	i	i	i	nt	nt	nt
COc1ccc(CC(=O)N(C)C2CCCCC2)cc1S(=O)(=O)N1CCOCC1	i	i	i	nt	i	i
CCOCc1nnc(NC(=O)c2cccc(OC)c2)s1	i	i	i	i	25	57
O=C(COc1cccc(NC(=O)c2cccs2)c1)c1ccc(F)cc1	i	?	i	i	i	+
Cc1cc(Cl)c(S(=O)(=O)N2CCSCC2)cc1OCC(=O)NC1CCCCC1	i	i	nt	i	i	i
